We go through 21 molecules from publication PMC9911399, “Two distinct binding modes provide the RNA-binding protein RbFox with extraordinary sequence specificity”.

Positions count from the first letter of the chain named. The full ranking holds about 16,000 sequences; the median of “ka relative to ugcaugu” is about 0.0091, and the highest 2% start at about 0.032. The list comes from a sample in which the highest values are over-represented; it also holds similar and randomly drawn sequences.

The chains are these.
T1: RBFOX1 RRM (Homo sapiens, UniProt Q9NWB1 109-208)
T1 sequence: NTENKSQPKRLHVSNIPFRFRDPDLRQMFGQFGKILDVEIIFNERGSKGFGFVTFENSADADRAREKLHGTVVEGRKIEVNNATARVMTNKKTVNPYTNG

B1: UCAAUCC (DNA:RNA)
RNA: GGGAGACCGGAAUUCAGAUUGUCCUCAAUCCUUAAAUCCCGUCGUAGCCACCA
DNA 1: CAATCTGAATTCCGGTCTCCC
DNA 2: TGGTGGCTACGACGGGATT
B2: UAUUGCC (DNA:RNA)
RNA: B1 RNA with C26A, A27U, A28U, U29G
DNA 1: CAATCTGAATTCCGGTCTCCC
DNA 2: TGGTGGCTACGACGGGATT
B3: UGUUAGC (DNA:RNA)
RNA: B1 RNA with C26G, A27U, A28U, U29A, C30G
DNA 1: CAATCTGAATTCCGGTCTCCC
DNA 2: TGGTGGCTACGACGGGATT
B4: GACUGAA (DNA:RNA)
RNA: GGGAGACCGGAAUUCAGAUUGUCCGACUGAAUUAAAUCCCGUCGUAGCCACCA
DNA 1: CAATCTGAATTCCGGTCTCCC
DNA 2: TGGTGGCTACGACGGGATT
B5: UUCAGCC (DNA:RNA)
RNA: B1 RNA with C26U, A27C, U29G
DNA 1: CAATCTGAATTCCGGTCTCCC
DNA 2: TGGTGGCTACGACGGGATT
B6: ACCUUCG (DNA:RNA)
RNA: B1 RNA with U25A, A27C, A28U, C31G
DNA 1: CAATCTGAATTCCGGTCTCCC
DNA 2: TGGTGGCTACGACGGGATT
B7: ACCUAAG (DNA:RNA)
RNA: B4 RNA with G25A, A26C, G29A, A31G
DNA 1: CAATCTGAATTCCGGTCTCCC
DNA 2: TGGTGGCTACGACGGGATT
B8: UUACAAU (DNA:RNA)
RNA: B1 RNA with C26U, A28C, U29A, C30A, C31U
DNA 1: CAATCTGAATTCCGGTCTCCC
DNA 2: TGGTGGCTACGACGGGATT
B9: GAUUGAC (DNA:RNA)
RNA: B4 RNA with C27U, A31C
DNA 1: CAATCTGAATTCCGGTCTCCC
DNA 2: TGGTGGCTACGACGGGATT
B10: UAGUCCU (DNA:RNA)
RNA: B4 RNA with G25U, C27G, G29C, A30C, A31U
DNA 1: CAATCTGAATTCCGGTCTCCC
DNA 2: TGGTGGCTACGACGGGATT
B11: GUACGUA (DNA:RNA)
RNA: B4 RNA with A26U, C27A, U28C, A30U
DNA 1: CAATCTGAATTCCGGTCTCCC
DNA 2: TGGTGGCTACGACGGGATT
B12: CUUUCCU (DNA:RNA)
RNA: B4 RNA with G25C, A26U, C27U, G29C, A30C, A31U
DNA 1: CAATCTGAATTCCGGTCTCCC
DNA 2: TGGTGGCTACGACGGGATT
B13: UCGUCGA (DNA:RNA)
RNA: B4 RNA with G25U, A26C, C27G, G29C, A30G
DNA 1: CAATCTGAATTCCGGTCTCCC
DNA 2: TGGTGGCTACGACGGGATT
B14: UCCUCGA (DNA:RNA)
RNA: B4 RNA with G25U, A26C, G29C, A30G
DNA 1: CAATCTGAATTCCGGTCTCCC
DNA 2: TGGTGGCTACGACGGGATT
B15: GUCUCGA (DNA:RNA)
RNA: B4 RNA with A26U, G29C, A30G
DNA 1: CAATCTGAATTCCGGTCTCCC
DNA 2: TGGTGGCTACGACGGGATT
B16: UGCUCGA (DNA:RNA)
RNA: B4 RNA with G25U, A26G, G29C, A30G
DNA 1: CAATCTGAATTCCGGTCTCCC
DNA 2: TGGTGGCTACGACGGGATT
B17: CGCUCGG (DNA:RNA)
RNA: B4 RNA with G25C, A26G, G29C, A30G, A31G
DNA 1: CAATCTGAATTCCGGTCTCCC
DNA 2: TGGTGGCTACGACGGGATT
B18: GGCUCGA (DNA:RNA)
RNA: B4 RNA with A26G, G29C, A30G
DNA 1: CAATCTGAATTCCGGTCTCCC
DNA 2: TGGTGGCTACGACGGGATT
B19: UGCUCGG (DNA:RNA)
RNA: B4 RNA with G25U, A26G, G29C, A30G, A31G
DNA 1: CAATCTGAATTCCGGTCTCCC
DNA 2: TGGTGGCTACGACGGGATT
B20: UCGUCGG (DNA:RNA)
RNA: B1 RNA with A27G, A28U, U29C, C30G, C31G
DNA 1: CAATCTGAATTCCGGTCTCCC
DNA 2: TGGTGGCTACGACGGGATT
B21: CGGCUCG (DNA:RNA)
RNA: B1 RNA with U25C, C26G, A27G, A28C, C31G
DNA 1: CAATCTGAATTCCGGTCTCCC
DNA 2: TGGTGGCTACGACGGGATT

For this assay, the target named is T1, RBFOX1 RRM. As to the kind of experiment: EMSA; HiTS-Eq, 1 nM pool, 10 min; buffer printed only for the single-RNA assays: 10 mM Tris pH 7.5, 150 mM NaCl, 3.4 mM EDTA, 0.001% NP-40, 30 C. Particulars: tags: His6 N-terminal (pET28a); label: 5' 32P. The procedure, abridged: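 Purified RbFox RRM, wild type or mutant, was incubated for 10 min in 50 µL with 1 nM of a 5′-radiolabelled RNA pool carrying 7 randomized nucleotides, whose flanks were annealed to DNA oligonucleotides, over a series of increasing protein concentrations. Unbound RNA was resolved on 8% native PAGE, cut out, reverse-transcribed, barcoded by PCR and sequenced on an Illumina HiSeq 2500. Relative association constants were derived from changes in read counts for each RNA species versus the control reaction and normalised to the cognate motif.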
A general note: In EMSA bound probe runs differently from free probe, usually more slowly.
As for B1, the binding signal was 0.00161 KA relative to UGCAUGU.

As for B2, the binding signal was 0.012 KA relative to UGCAUGU.

With B3, the binding signal is 0.0176 KA relative to UGCAUGU.

For the molecule B4, the binding signal is 0.0274 KA relative to UGCAUGU.

In the case of B5, the binding signal was 0.0103 KA relative to UGCAUGU.

Turning to B6, the binding signal was 0.00839 KA relative to UGCAUGU.

As for B7, the binding signal was 0.00359 KA relative to UGCAUGU.

As for B8, the binding signal was 0.00107 KA relative to UGCAUGU.

As to B9, the binding signal was 0.0228 KA relative to UGCAUGU.

As for B10, the binding signal is 0.00776 KA relative to UGCAUGU.

With B11, the binding signal is 0.0085 KA relative to UGCAUGU.

Regarding B12, the binding signal was 0.0054 KA relative to UGCAUGU.

Consider B13, for which the binding signal was 0.014 KA relative to UGCAUGU.

Consider B14, for which the binding signal is 0.00976 KA relative to UGCAUGU.

B15: the binding signal was 0.0166 KA relative to UGCAUGU.

With B16, the binding signal is 0.0363 KA relative to UGCAUGU.

B17: the binding signal was 0.0166 KA relative to UGCAUGU.

As to B18, the binding signal was 0.033 KA relative to UGCAUGU.

Turning to B19, the binding signal is 0.0361 KA relative to UGCAUGU.

With B20, the binding signal is 0.0171 KA relative to UGCAUGU.

As to B21, the binding signal was 0.0112 KA relative to UGCAUGU.
